This is a sample that favours compounds with a hit; in the whole collection about 7.3% have one here.
SMN2 splice up – enhancers of SMN2 splice variant expression; 2.8% of 210,000 active; AID 1458; Potency, µM (top dose mostly 46.1 µM), hits mostly activators; HEK293 SMN2-luciferase splicing reporter, luminescence, 30-36 h; further: nearly all actives have a fitted effect of over 55% in size
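HEK293 cells carry an SMN2 […]–luciferase reporter in which exon 7 inclusion puts luciferase in frame. Cells were plated 10-12 h before compound addition, then incubated 30-36 h at 37C. ONE-Glo luminescence was read; sodium butyrate at 4.5 mM final served as control.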
FLuc counter – firefly luciferase modulation, counter-screen for miR-21 project; Potency, µM (series often up to 57.5 µM), hits mostly inhibitors; 6.9% of 360,000 active; purified FLuc, Km substrates, luminescence inhibition; P08659; further: nearly all actives have a fitted effect of over 55% in size
Target sequence (P08659 whole entry, looked up): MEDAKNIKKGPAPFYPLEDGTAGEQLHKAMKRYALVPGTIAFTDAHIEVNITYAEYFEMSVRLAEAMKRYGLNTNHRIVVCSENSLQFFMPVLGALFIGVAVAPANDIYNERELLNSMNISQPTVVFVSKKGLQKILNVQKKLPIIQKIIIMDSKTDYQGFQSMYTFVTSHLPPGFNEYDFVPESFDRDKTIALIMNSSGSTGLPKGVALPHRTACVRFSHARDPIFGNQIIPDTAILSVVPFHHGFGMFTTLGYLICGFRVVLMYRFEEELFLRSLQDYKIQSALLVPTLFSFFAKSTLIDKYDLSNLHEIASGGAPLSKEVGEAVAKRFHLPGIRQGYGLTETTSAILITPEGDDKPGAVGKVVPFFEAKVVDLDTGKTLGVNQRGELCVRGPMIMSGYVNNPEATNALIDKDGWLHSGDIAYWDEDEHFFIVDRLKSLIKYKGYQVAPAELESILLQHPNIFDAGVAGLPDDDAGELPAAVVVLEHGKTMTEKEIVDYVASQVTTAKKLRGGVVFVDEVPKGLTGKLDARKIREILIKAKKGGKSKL
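Purified P. pyralis luciferase (10nM final) with 10uM D-luciferin and 10uM ATP (Km levels) in 50mM Tris acetate pH 7.5, 10mM Mg acetate, 0.01% Tween-20, 0.05% BSA; qHTS 6-point titration, ~60 µM downward; luminescence read.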
NPC1 promoter act – activators of NPC1 promoter; 2.4% of 320,000 active; Potency, µM (top dose mostly 9.22 µM), most hits filed as activators; Huh7 NPC1 promoter luciferase reporter, 24 h; further: nearly all actives have a fitted effect of over 60% in size
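Stably transfected Huh7 (NPC1 promoter→luciferase), 1500 cells/well in Opti-MEM + 10% FBS, 2 h settle, then compound 24 h at 37 °C. Luminescence after 10 min with Amplite reagent.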
Rab9 promoter act – activates the Rab9 promoter | Huh7 Rab9 promoter-luciferase reporter, luminescence, 24 h | Potency, µM (doses to about 9.22 µM), hits mostly activators | 2.8% of 320,000 active | AID 485297; further: nearly all actives have a fitted effect of over 60% in size
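Promoter activation is measured as luciferase luminescence in Huh7 cells stably transfected with a Rab9 promoter–luciferase construct, following 24 h compound exposure at 37 °C and 10 min reagent incubation at ambient temperature.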
ELG1 genotox – induces genotoxicity in HEK293T cells with luciferase-tagged ELG1; AID 504466; HEK293T ELG1-luciferase reporter, luminescence, 16 h; 1.3% of 330,000 active; Potency, µM (highest dose often 46 µM), hits mostly activators; further: nearly all actives have a fitted effect of over 60% in size
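ELG1-luciferase HEK293T cells, 2,000/well; compound pinned in; 16 hr, 37 °C, 5% CO2; ONE-Glo, 30 min RT; luminescence on CCD imager.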
p53 reactivation – re-activators of mutant p53 | H1299 p53-A138V BP100-luciferase reporter, luminescence, 24 h | Potency, µM (top dose mostly 92.2 µM), usual class: activators | 0.063% of 320,000 active | AID 504706; further: nearly all actives have a fitted effect of over 45% in size
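p53-null H1299 cells stably carrying temperature-sensitive p53-A138V and a BP100-luciferase reporter were pinned with compounds (4-point, 1:5 series) and held 24 hrs at 37 deg C. Luminescence was read 10 min after detection reagent.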
Numbers stand for hits; n = inactive; u = inconclusive; x = not tested or not shown; [ ] = another dose, or the depositor's remark. The call rests on the fitted dose curve; in most records, active means well fitted curve in the direction sought with a large enough effect; inconclusive means small, poorly fitted or top-dose-only effect, or another doubt; inactive means no such curve, though single readings can be large; an effect the other way counts as inactive or inconclusive.

SMILES	SMN2 splice up	FLuc counter	NPC1 promoter act	Rab9 promoter act	ELG1 genotox	p53 reactivation
Cc1cc(N2CCOCC2)nc2ccc(NC(=O)CCC(=O)N3CCN(c4ccc(F)cc4)CC3)cc12	x	19µM	n	u	n	n
COc1ccc(OC)c(NC(=O)c2cc3ccccc3o2)c1	x	n	n	n	u	n
Cc1cc2nc(C3CCN(C(=S)NCC(C)C)CC3)[nH]c2cc1C	n	17µM	n	n	n	n
CCN(CC)Cc1c(O)ccc2cc(-c3nc4ccccc4n3C)c(=O)oc12	x	n	n	n[1.84 µM]	n	n
CCOc1cccc2cc(-c3cn4c(n3)sc3ccccc34)c(=O)oc12	x	0.48µM	x	x	x	x
COc1ccc(-c2noc(C3CC(=O)N(c4ccc(C)c(F)c4)C3)n2)c(OC)c1 (stereo unspecified)	x	n	x	x	x	x
COc1ccc(C(=O)NCCc2c[nH]c3ccccc23)cc1[N+](=O)[O-]	x	n	n	n	n	n
CC1=C(C(=O)Nc2ccccc2)C(c2ccc[nH]2)n2ncnc2N1 (stereo unspecified)	x	n	n	n	x	x
COC(=O)c1cc(-c2ccc(C)cc2)c2c(=O)n(C)c(=O)n(C)c2n1	n	n	x	x	x	x
Cc1ccc(CNc2ccc(N3CCOCC3)cc2)cc1	x	8.49µM	3.98µM	2.82µM	u	x
Cc1nc(Cl)sc1C(=O)Nc1ccc(Cl)cc1	n	15µM	n	n	n	n
N/C(=N\OC(=O)CCCc1ccccc1)c1ccccc1Cl	x	6.7µM	n	n	u	u
O=C(Oc1ccc(OC(=O)N2CCOCC2)cc1)c1ccccc1	n	u	n	n	u	u
COC(=O)c1ccc(C(NC(=O)OCc2ccccc2)/C(F)=C/[C@@H](C)C(=O)NCCc2c[nH]c3ccc(OC)cc23)cc1 (stereo partly specified)	n	x	x	x	x	x
COc1ccc(CNc2ncnc3ccc(-c4ccccc4CN(C)C)cc23)c(OC)c1	n	x	x	x	x	x
COc1ccc(NCc2ccccc2-c2nnc(-c3ccccc3)o2)cc1Cl	n	u	x	x	x	x
O=C(Nc1c(C(=O)N2CCN(c3ccccc3)CC2)oc2ccccc12)c1ccc(Br)o1	x	n	x	x	x	x
CCOC(=O)c1ccc(COC(=O)c2ccc3c(c2)-c2ccccc2C3=O)cc1	n	n	n	n	n	n
CN1C(=O)/C(=C/c2ccc3c(c2)OCO3)N=C1c1ccccc1	n	4.78µM	n	n	n	n
Cc1ccccc1-c1noc(-c2ccc(N3CCCC3)c([N+](=O)[O-])c2)n1	x	13µM	x	x	x	x
Cc1cc(/C=C2\SC(=S)NC2=O)c(C)n1C	n	27µM	n	n	n	n
Cc1ccccc1-c1nc(-c2ccc(Br)o2)no1	x	3.4µM	1.8µM	2.2µM	u	u
C/C(=N\OCc1nc2ccccc2c(=O)n1/N=C/c1cc(C)cc([N+](=O)[O-])c1O)c1ccccc1	x	26.9µM	n	n	u	u
O=C(NNc1nc2ccccc2s1)Nc1ccccc1	14.1µM	u	3.16µM	u	u	u
c1ccc(Nc2nc3ccccc3o2)cc1	u	3µM	2µM	2.5µM	1.8µM	u
SMILES	SMN2 splice up	FLuc counter	NPC1 promoter act	Rab9 promoter act	ELG1 genotox	p53 reactivation
COc1cccc(-c2nc(N3CCCC3)c3ccccc3n2)c1O	x	15µM	n	n	n	n
Cc1cc(C(=O)NCCC2=CCCCC2)ccc1[N+](=O)[O-]	x	12µM	4.47µM	1.78µM	u	n
CCOc1ccc(NC(=S)NC(=O)/C=C/c2ccc(Br)cc2)c([N+](=O)[O-])c1	x	n	n	n	n	n
CCOC(=O)c1c(C)[nH]c(C)c1S(=O)(=O)N1CCN(c2ccc(Cl)cc2)CC1	x	n	x	x	x	x
CC(C)Cn1c(=O)c2ccccc2n2c(CCC(=O)Nc3cccc(Cl)c3)nnc12	n	n	x	x	x	x
O=C(Nc1cnc2ccccc2c1)c1cccnc1	13µM	11µM	3.2µM	2.2µM	4.6µM	u
Cc1cc(Cl)c2oc(C(=O)NCCN3CCCCC3CO)c(C)c2c1 (stereo unspecified)	x	n	n	n	u	n
Cc1cc(N2CCOCC2)nc2ccc(NC(=O)CCC(=O)N3CCN(c4ccccc4F)CC3)cc12	x	6.01µM	u	3.98µM	u	n
O=C(O)CCCC(=O)Nc1ccc(OCc2nc3ccccc3s2)cc1	n	17µM	n	n	u	n
O=C(NNc1nc(-c2ccccc2)cs1)c1ccccc1	n	u	n	n	n	n
COc1ccc(OC)c(NC(=O)Nc2ccc3c(c2)CCC3)c1	x	26.9µM	n	n	n	n
CC(C)c1nn2c(=O)cc(COC(=O)c3ccccc3Cl)nc2s1	x	17µM	x	x	x	x
C=CCOC(=O)/C(=C/c1cccc2ccccc12)NC(=O)c1ccccc1	u	19µM	n	n	n	n

Screens: PubChem, National Center for Advancing Translational Sciences (NCATS)
